The whole screen tested about 310,000 compounds, of which about 1,600 (0.52%) were called active.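 How the source made its calls: active means activation above the mean of controls blocked by dofetilide plus 5 SD; inactive means the rest.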 Many of the other results were omitted from the sample, so actives are more common in it than they were. Square brackets hold non-standard residues; d marks the D form. Peptide text beside a SMILES is read from it. ξ: configuration not given here. ξM = CSCCC(N)C(=O)O

Voltage-gated inwardly rectifying potassium channel KCNH2 (Homo sapiens), sequence (Q12809 whole entry, looked up): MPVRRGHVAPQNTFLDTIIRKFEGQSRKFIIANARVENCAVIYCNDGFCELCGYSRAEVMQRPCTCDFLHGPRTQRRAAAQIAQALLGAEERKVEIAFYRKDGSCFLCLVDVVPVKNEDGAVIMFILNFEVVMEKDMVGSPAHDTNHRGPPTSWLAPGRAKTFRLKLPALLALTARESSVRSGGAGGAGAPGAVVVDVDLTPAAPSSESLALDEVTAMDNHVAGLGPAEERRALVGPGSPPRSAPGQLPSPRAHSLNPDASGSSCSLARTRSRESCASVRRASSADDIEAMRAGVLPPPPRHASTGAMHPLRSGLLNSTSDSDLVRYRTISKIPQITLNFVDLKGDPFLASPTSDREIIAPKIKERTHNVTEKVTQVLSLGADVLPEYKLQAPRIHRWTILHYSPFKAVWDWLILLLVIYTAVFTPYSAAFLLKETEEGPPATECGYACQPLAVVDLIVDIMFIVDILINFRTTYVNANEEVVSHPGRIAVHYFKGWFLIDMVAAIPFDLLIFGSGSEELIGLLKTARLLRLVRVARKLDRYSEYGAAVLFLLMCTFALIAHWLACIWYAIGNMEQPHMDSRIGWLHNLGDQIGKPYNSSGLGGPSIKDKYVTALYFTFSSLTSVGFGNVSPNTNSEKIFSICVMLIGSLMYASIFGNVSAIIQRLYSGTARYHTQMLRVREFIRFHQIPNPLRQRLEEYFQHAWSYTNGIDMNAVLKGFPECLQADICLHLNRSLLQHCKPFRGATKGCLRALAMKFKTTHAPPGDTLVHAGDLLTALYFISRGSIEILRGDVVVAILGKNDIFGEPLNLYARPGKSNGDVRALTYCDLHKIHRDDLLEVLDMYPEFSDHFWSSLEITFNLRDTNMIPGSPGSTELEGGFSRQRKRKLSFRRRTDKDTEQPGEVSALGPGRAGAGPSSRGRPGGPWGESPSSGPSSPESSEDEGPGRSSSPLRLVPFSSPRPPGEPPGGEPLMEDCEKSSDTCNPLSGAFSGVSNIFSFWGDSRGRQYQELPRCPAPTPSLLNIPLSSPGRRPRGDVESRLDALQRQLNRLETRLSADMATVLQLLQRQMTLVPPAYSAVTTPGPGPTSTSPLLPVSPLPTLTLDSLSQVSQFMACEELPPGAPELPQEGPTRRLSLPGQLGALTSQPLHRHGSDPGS

The test addresses Voltage-gated inwardly rectifying potassium channel KCNH2 (Homo sapiens) (UniProt Q12809). Kind of test: hERG rescue from dofetilide block, primary screen, cell-based, CHO-hERG, FluxOR thallium flux, dofetilide IC70 (AID 1511).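 Further: thallium influx through hERG after potassium depolarization seen as dye fluorescence rise.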 Particulars: dofetilide IC70 present, at 10 µM, active compounds read high. On the technique in general: hERG is a cardiac potassium channel; its block is linked to QT prolongation.
For the compound `CCC1OC(c2ccc([N+](=O)[O-])cc2)=Nc2ccccc21` (stereo not given), the activation (rescue from dofetilide block), less the hit threshold was -15.1% (inactive).
As for `COC(=O)CNC(=O)C(CCSC)NC(C)=O` (stereo not given) (Ac-[ξM]-Gly-OMe), the activation (rescue from dofetilide block), less the hit threshold was -1.31% (inactive).
Regarding `Cc1ccc(S(=O)(=O)N(C)CC(=O)OCC(=O)N2CC(=O)Nc3ccccc32)cc1`, the activation (rescue from dofetilide block), less the hit threshold is -8.2% (inactive).
On to `COc1ccc(Cl)cc1C(=O)NNC(=S)NC1CCCC1`, for which the activation (rescue from dofetilide block), less the hit threshold is 5.84% (active).
With `CCN1CCN(C(=O)c2ccc(CN(c3ccc(C)c(C)c3)S(C)(=O)=O)cc2)CC1`, the activation (rescue from dofetilide block), less the hit threshold was -6.12% (inactive).
The same measure for `N#Cc1c(-c2ccc(F)cc2)cc(C2CC2)nc1SCC(=O)c1cccs1`: 8.07% (active); for `O=C(NC(=S)NC1CCCCC1)c1ccc(Cl)cc1`: -1.76% (inactive); for `Cc1ccc(S(=O)(=O)N(CC(=O)NCc2ccco2)c2ccccc2C)cc1`: -7.72% (inactive).
Consider `CCCN(CCC)S(=O)(=O)c1ccc(C(=O)NNC(=O)c2cc(OC)c(OC)c(OC)c2)cc1`, for which the activation (rescue from dofetilide block), less the hit threshold was -5.35% (inactive).
The same measure for `COc1ccc(S(=O)(=O)N2CCOC2CNC(=O)C(=O)NCc2ccncc2)cc1OC` (stereo not given): -6.76% (inactive); for `Cc1cccc(Cn2cnc3c(N)c(C)c(C)cc32)c1`: -4.77% (inactive).
The figure for `CCOc1ccc(N=C2SC(C(=O)O)CC(=O)N2C)cc1` (stereo not given) is -10.3% (inactive).
The figure for `Cc1nc2ccc(C(=O)O)cc2[nH]1` is 6.97% (active); for `COC(=O)c1sc(NC(=O)c2csc3c2CCCC3)nc1C` it is -6.43% (inactive); for `COc1cc(C(=O)Nn2c(O)c(C3=c4ccccc4=NC3=O)sc2=S)ccc1O` it is -14.6% (inactive).
In the case of `O=C1c2cccnc2C(=O)N1Cc1cccs1`, the activation (rescue from dofetilide block), less the hit threshold was -8.43% (inactive).
The figure for `COc1ccc(CCc2nnc(CCC(=O)NCc3cnn(-c4ccccc4C)c3)o2)cc1` is -3.52% (inactive); for `COc1ccc(C2(O)C(=O)Nc3ccccc32)cc1` (stereo not given) it is 4.63% (active); for `Cc1ccc(C(=O)NC(=S)Nc2ccccc2C)cc1` it is -5.4% (inactive).
The figure for `CCC(C(=O)N1CCOCC1)n1c(C(=O)OC)cc2occc21` (stereo not given) is -6.73% (inactive); for `Cc1ccc(NC(=S)NC2CCCC2)cc1` it is 4.71% (active).
The same measure for `C=CCN1C(=O)C(Cc2cccc(Cl)c2)S/C1=N/N=C/c1ccco1` (stereo not given): -5.7% (inactive); for `O=C(Cn1ccc2cc(S(=O)(=O)N3CCCC3)ccc21)NCc1ccccc1`: -5.85% (inactive).
As to `CCOC(=O)C(=CNc1cccc(C)n1)C(=O)OCC`, the activation (rescue from dofetilide block), less the hit threshold is 5.91% (active).
The same measure for `CCCCNC(=O)c1ccc(-n2c(=S)[nH]c3ccccc3c2=O)cc1`: -10.5% (inactive); for `CCN(CC)c1ccc(C(=O)c2cnc(/N=C/N(C)C)s2)cc1`: -22% (inactive).
For the compound `COCCCNC(=O)[C@H]1N2C(=O)c3ccccc3C2SC1(C)C` (stereo not given in full), the activation (rescue from dofetilide block), less the hit threshold is -7.64% (inactive).
The figure for `CCCCn1c(N)c(N(CCOC)C(=O)c2sc3ccccc3c2Cl)c(=O)[nH]c1=O` is -2.36% (inactive).
As for `CCc1ccc(C2N3CC4([N+](=O)[O-])CN2CC([N+](=O)[O-])(C3)C4(C)C)cc1` (stereo not given), the activation (rescue from dofetilide block), less the hit threshold is -4.31% (inactive).
For `FC(F)(F)Oc1ccc(NC(=S)NCc2ccccc2)cc1`, the activation (rescue from dofetilide block), less the hit threshold is -9.66% (inactive).
Take `CCOc1ccc(N=C2NC(=O)S/C2=C\c2ccc(O)cc2)cc1`: the activation (rescue from dofetilide block), less the hit threshold is -4.52% (inactive).
The same measure for `c1ccc(NCc2cccc3ccccc23)nc1`: -3.89% (inactive); for `COc1ccccc1N1CCN(c2ccc([N+](=O)[O-])nc2)CC1`: -22% (inactive).
On to `O=[N+]([O-])c1ccc(N2CCN(c3ccc(F)cc3)CC2)cn1`, for which the activation (rescue from dofetilide block), less the hit threshold was -4.38% (inactive).
For the compound `CC1CCCN(C(=O)c2ccc3c(c2)C(=O)N(CCC2=CCCCC2)C3=O)C1` (stereo not given), the activation (rescue from dofetilide block), less the hit threshold was -17.2% (inactive).
The figure for `COCCCNC(=O)CN1C(=O)CSc2ccc(S(=O)(=O)N3CCOCC3)cc21` is -5.64% (inactive); for `CCOC(=O)C1CCN(c2c(Nc3cc(C)cc(C)c3)c(=O)c2=O)CC1` it is -11.1% (inactive).
The figure for `CC(=O)N1CCN(S(=O)(=O)c2ccc(C)c([N+](=O)[O-])c2)C1C(C)C` (stereo not given) is -8.18% (inactive); for `Cc1cccc(NC(=S)NC(=O)c2ccc(Br)o2)c1` it is 17.4% (active); for `O=C(COC(=O)c1ccco1)NCc1ccc(Cl)cc1` it is -0.71% (inactive).
The figure for `O=C1c2ccccc2C(=O)N1CCCc1nc(-c2ccccc2)no1` is -6.67% (inactive); for `CSc1cccc(NC(=S)N(C(C)C)C(C)c2ccccn2)c1` (stereo not given) it is -10.5% (inactive).
For the compound `CC1(C)Cc2c(sc(NC(=O)C(=O)N3CCOCC3)c2C#N)CO1`, the activation (rescue from dofetilide block), less the hit threshold was -11.7% (inactive).
The same measure for `CCOC(=O)C1CCN(C(=O)COc2cccc3ccccc23)CC1`: -10.3% (inactive).
`CCOC(=O)c1c(C)oc2cc(Sc3ccccc3)c(O)c(O)c12`: the activation (rescue from dofetilide block), less the hit threshold is -5.84% (inactive).
The same measure for `O=C(Cn1c(=O)sc2ccccc21)Nc1nc2c(s1)CCCC2`: -3.68% (inactive); for `N/C(=N\OC(=O)CC1CCCCC1)c1ccccc1`: -5.76% (inactive).
The same measure for `Cc1cc(C)c2nc(NC(=O)C3CCCO3)sc2c1` (stereo not given): 5.12% (active).
For `O=S(=O)(Nc1ccc2nc(-c3ccco3)[nH]c2c1)c1ccccc1`, the activation (rescue from dofetilide block), less the hit threshold was -13.3% (inactive).
As to `O=C(CN(CC1CCCO1)C(=O)CNS(=O)(=O)c1ccccc1)NCc1ccccc1` (stereo not given), the activation (rescue from dofetilide block), less the hit threshold is -7.03% (inactive).
As to `Clc1cccc(N=C2NN=C(c3ccc4c(c3)OCCO4)CS2)c1`, the activation (rescue from dofetilide block), less the hit threshold is -12.5% (inactive).
On to `CCn1c(=S)[nH]c2sc3c(c2c1=O)CCCCC3`, for which the activation (rescue from dofetilide block), less the hit threshold is 37.3% (active).
The same measure for `CC1CCN(C(=S)NC2CC3CCC2C3)CC1` (stereo not given): -8.02% (inactive); for `CCC1(C)Cc2c(sc3nc4n(c(=O)c23)CCCS4)CO1` (stereo not given): -3.92% (inactive); for `CCOc1ccc(C(C)=O)cc1COC(=O)CNC(=O)c1cccs1`: -15.3% (inactive).
The figure for `COc1cc(OC)cc(/C(N)=N/O)c1` is -15.6% (inactive); for `Cc1ccc2nc(-c3ccncc3)cc(C(=O)Nc3ccc4c(c3)OCCO4)c2c1` it is 6.28% (active).
The figure for `CCOC(=O)N1CCN(C(=O)CN(c2ccc(C)c(C)c2)S(=O)(=O)c2ccccc2)CC1` is -9.17% (inactive); for `COc1ccc(CNC(=O)[C@@H]2CC=C[C@@H]3CCN(C4CC4)C(=O)[C@@H]32)cc1` it is -7.13% (inactive); for `CCN1CCN(c2nc(Nc3cccc(F)c3)nc(N)c2[N+](=O)[O-])CC1` it is 1.19% (inactive).
In the case of `CCOC(=O)Cc1cc(=O)[nH]c(=O)[nH]1`, the activation (rescue from dofetilide block), less the hit threshold is -4% (inactive).
The same measure for `Oc1c(Cl)cc(Cl)cc1/C=N/c1ncn[nH]1`: 15.4% (active); for `CCOC(=O)/C=C/C(=O)OCC(=O)NC(c1ccccc1)c1ccccc1`: -0.47% (inactive); for `CC(C)C(=O)Nc1nnc(Sc2ccc(N(C)C)cc2)s1`: -6.31% (inactive).
The figure for `Cc1cc([N+](=O)[O-])ccc1NC(=O)C1CCCO1` (stereo not given) is -1.96% (inactive).
The same measure for `COc1ccc(CC(=O)N2N=C(C)CC2(O)C(F)(F)F)cc1` (stereo not given): -4.8% (inactive).
Turning to `CCOC(=O)N1CCC(NC(=O)c2ccc3nc(N4CCOCC4)sc3c2)CC1`, the activation (rescue from dofetilide block), less the hit threshold was -5.7% (inactive).
The same measure for `O=C(CCn1c(=S)[nH]c2cc3c(cc2c1=O)OCO3)NCc1ccc(Cl)cc1`: 4.99% (active); for `COc1ccc(S(=O)(=O)NCC(c2ccco2)N2CCOCC2)cc1` (stereo not given): -10.9% (inactive); for `CCOC(=O)c1sc(=S)n2c1[nH]c(=O)c1ccc(C(=O)OC)cc12`: 77.9% (active).
Consider `CC(C)c1ccc2c(c1)c(SC(C)(C)C)c(CC(C)(C)C(=O)O)n2Cc1ccc(Cl)cc1`, for which the activation (rescue from dofetilide block), less the hit threshold is 26.6% (active).
With `CCC(=O)Nc1cccc(NC(=O)CSc2nnnn2C2CCCC2)c1`, the activation (rescue from dofetilide block), less the hit threshold is -7.7% (inactive).
The figure for `CCC(C(=O)NC1CCCC1)N(C(=O)Cn1nnc(-c2ccc(C)o2)n1)c1ccc(OC)c(OC)c1` (stereo not given) is -1.5% (inactive).
With `O=C1Nc2cc(Cl)c(Cl)cc2N(O)N1c1ccccc1Cl`, the activation (rescue from dofetilide block), less the hit threshold was -11.3% (inactive).
`Cc1cc(OCCN2CCCC2)cc(C(C)C)c1`: the activation (rescue from dofetilide block), less the hit threshold was -6.59% (inactive).

For the origin of these results see PubChem BioAssay AID1511 (Johns Hopkins Ion Channel Center, 2009).
